Data as given in ChEMBL document CHEMBL1961873, “Compounds: GSK PKIS; Assays: Nanosyn kinase panel” (2012).

Columns and labels:
[1] = target: Sphingosine kinase 1 (Homo sapiens) (UniProt Q9NYA1); settings: at 1 µM;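 note: mean SPHK1 inhibition value reported from the GSK PKIS kinase panel screen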
[2] = target: T1, Sphingosine kinase 2 (Homo sapiens) (UniProt Q9NRA0); settings: at 0.1 µM
T1 sequence (whole entry): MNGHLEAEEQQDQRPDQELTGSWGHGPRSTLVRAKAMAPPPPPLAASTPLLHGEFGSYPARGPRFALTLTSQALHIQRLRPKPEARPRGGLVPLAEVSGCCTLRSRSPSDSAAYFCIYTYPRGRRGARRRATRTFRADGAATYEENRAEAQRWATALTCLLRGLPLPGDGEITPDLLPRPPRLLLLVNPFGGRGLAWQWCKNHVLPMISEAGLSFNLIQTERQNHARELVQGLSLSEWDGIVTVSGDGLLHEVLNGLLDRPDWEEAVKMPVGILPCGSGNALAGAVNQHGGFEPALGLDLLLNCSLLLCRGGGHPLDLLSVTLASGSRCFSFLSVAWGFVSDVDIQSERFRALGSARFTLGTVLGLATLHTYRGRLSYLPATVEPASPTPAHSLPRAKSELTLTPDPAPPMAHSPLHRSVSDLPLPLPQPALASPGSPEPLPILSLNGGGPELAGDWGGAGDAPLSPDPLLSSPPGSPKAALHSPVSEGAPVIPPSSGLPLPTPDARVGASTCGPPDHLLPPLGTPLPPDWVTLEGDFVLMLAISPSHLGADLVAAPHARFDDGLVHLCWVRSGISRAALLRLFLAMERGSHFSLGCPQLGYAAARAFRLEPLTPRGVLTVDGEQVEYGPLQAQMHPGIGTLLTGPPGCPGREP

[3] = target: T1, Sphingosine kinase 2 (Homo sapiens); settings: at 1 µM
[4] = target: Casein kinase II subunit alpha (Homo sapiens) (UniProt P68400); settings: at 0.1 µM
[5] = target: Casein kinase II subunit alpha (Homo sapiens) (UniProt P68400); settings: at 1 µM
[6] = target: T2, Inhibitor of nuclear factor kappa-B kinase subunit alpha (Homo sapiens) (UniProt O15111); settings: at 0.1 µM
T2 sequence (whole entry): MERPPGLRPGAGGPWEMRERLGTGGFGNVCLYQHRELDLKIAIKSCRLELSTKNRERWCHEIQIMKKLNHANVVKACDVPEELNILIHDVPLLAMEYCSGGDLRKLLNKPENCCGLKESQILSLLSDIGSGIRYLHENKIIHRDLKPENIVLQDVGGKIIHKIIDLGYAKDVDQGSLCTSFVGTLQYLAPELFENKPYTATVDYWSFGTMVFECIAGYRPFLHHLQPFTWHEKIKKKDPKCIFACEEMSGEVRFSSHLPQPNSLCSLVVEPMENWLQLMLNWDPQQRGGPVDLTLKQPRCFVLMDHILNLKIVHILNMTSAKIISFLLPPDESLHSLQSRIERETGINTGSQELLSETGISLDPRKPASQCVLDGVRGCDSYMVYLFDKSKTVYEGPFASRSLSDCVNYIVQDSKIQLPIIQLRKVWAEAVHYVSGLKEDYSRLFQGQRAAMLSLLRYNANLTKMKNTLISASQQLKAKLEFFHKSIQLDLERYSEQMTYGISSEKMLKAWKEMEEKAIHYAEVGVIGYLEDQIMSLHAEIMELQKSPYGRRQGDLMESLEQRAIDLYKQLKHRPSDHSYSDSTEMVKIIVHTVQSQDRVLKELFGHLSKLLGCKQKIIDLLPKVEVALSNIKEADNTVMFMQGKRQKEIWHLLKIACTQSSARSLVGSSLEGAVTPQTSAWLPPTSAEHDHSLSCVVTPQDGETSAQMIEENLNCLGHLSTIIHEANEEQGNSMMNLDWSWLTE

[7] = target: T2, Inhibitor of nuclear factor kappa-B kinase subunit alpha (Homo sapiens); settings: at 1 µM
[8] = target: T3, Inhibitor of nuclear factor kappa-B kinase subunit beta (Homo sapiens) (UniProt O14920); settings: at 0.1 µM
T3 sequence (whole entry): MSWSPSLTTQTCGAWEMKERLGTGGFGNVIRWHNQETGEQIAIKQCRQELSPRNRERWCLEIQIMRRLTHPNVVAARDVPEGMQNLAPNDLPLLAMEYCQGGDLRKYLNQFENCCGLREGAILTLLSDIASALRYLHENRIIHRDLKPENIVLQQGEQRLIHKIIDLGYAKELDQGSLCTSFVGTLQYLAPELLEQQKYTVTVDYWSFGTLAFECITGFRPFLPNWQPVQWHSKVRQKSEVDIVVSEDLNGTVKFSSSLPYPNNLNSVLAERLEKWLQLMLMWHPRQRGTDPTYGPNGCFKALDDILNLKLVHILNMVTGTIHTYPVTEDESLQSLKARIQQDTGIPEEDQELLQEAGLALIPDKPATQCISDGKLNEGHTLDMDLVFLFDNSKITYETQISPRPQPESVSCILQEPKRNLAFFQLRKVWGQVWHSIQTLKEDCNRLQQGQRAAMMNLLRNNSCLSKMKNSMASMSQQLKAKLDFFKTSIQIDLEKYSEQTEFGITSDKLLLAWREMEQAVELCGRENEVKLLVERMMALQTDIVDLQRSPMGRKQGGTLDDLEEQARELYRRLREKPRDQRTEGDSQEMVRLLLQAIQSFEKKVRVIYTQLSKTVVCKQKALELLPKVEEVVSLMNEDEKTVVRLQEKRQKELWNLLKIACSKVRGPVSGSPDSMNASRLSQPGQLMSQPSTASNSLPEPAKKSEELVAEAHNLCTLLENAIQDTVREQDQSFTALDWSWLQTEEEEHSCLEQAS

[9] = target: T3, Inhibitor of nuclear factor kappa-B kinase subunit beta (Homo sapiens); settings: at 1 µM
[10] = target: T4, Inhibitor of nuclear factor kappa-B kinase subunit epsilon (Homo sapiens) (UniProt Q14164); settings: at 0.1 µM
T4 sequence (whole entry): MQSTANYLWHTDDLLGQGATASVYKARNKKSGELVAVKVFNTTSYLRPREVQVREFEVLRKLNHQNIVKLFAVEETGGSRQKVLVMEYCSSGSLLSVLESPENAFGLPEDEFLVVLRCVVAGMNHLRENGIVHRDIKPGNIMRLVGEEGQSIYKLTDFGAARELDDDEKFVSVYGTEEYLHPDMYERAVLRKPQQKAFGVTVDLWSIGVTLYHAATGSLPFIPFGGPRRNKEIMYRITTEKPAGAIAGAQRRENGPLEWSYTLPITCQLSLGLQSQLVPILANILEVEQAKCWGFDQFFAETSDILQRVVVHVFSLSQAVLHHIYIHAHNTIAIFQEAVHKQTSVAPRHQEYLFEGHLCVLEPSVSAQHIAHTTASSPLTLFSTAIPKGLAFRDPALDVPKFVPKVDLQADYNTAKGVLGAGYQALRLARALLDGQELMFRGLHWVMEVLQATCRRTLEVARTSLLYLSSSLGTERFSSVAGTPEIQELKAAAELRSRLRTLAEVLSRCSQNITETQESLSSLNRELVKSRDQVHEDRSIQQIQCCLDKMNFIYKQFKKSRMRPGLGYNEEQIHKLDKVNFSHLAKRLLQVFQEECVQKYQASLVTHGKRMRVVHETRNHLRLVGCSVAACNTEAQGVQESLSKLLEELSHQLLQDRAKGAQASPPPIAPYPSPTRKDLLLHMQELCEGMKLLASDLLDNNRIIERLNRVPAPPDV

[11] = target: T4, Inhibitor of nuclear factor kappa-B kinase subunit epsilon (Homo sapiens); settings: at 1 µM
[12] = target: T5, Serine/threonine-protein kinase Nek1 (Homo sapiens) (UniProt Q96PY6); settings: at 0.1 µM
T5 sequence (whole entry): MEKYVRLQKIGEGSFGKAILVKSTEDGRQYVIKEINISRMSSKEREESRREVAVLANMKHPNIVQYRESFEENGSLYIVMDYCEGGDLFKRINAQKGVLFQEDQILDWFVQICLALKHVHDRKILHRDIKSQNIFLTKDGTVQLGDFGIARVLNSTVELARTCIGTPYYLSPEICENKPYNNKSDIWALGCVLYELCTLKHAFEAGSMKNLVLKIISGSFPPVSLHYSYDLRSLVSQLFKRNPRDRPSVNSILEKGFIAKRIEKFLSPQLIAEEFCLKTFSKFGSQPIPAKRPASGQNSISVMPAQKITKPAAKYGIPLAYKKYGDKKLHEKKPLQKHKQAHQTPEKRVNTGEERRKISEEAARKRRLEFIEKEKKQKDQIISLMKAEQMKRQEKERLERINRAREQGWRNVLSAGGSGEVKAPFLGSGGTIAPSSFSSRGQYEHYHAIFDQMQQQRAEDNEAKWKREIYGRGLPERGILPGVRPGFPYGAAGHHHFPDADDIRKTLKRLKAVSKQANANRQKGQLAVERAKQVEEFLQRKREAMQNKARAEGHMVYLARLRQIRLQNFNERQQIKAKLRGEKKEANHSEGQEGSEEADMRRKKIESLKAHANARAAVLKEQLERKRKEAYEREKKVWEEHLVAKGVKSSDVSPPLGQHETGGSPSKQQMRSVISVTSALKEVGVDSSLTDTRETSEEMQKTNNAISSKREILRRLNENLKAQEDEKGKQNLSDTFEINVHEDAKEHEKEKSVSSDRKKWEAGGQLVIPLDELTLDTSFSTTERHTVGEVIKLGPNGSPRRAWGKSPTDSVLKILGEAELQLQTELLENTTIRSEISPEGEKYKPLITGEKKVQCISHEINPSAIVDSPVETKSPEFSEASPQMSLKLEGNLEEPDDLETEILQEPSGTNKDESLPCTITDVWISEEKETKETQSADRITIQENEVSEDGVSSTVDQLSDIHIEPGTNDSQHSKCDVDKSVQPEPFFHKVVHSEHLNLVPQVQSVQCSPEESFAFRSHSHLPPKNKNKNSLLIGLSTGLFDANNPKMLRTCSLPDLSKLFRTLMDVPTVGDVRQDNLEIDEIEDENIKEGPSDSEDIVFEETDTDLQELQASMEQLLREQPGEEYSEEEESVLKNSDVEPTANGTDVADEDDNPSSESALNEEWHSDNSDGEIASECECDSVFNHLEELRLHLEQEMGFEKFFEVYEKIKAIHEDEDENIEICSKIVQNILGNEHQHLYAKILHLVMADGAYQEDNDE

[13] = target: T5, Serine/threonine-protein kinase Nek1 (Homo sapiens); settings: at 1 µM
[14] = target: T6, Serine/threonine-protein kinase Nek2 (Homo sapiens) (UniProt P51955); settings: at 0.1 µM
T6 sequence (whole entry): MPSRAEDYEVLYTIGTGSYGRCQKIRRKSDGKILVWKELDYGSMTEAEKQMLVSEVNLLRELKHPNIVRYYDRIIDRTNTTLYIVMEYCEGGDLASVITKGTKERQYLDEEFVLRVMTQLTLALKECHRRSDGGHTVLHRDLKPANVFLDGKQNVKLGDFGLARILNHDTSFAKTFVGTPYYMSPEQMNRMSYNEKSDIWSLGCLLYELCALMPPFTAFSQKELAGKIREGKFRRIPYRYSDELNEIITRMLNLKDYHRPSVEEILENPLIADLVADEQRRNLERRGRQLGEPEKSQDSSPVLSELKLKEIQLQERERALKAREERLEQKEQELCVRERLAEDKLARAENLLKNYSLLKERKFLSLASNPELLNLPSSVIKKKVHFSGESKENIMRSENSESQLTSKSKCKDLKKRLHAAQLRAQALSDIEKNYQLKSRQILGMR

[15] = target: T6, Serine/threonine-protein kinase Nek2 (Homo sapiens); settings: at 1 µM
[16] = target: Serine/threonine-protein kinase Nek6 (Homo sapiens) (UniProt Q9HC98); settings: at 0.1 µM
[17] = target: Serine/threonine-protein kinase Nek6 (Homo sapiens) (UniProt Q9HC98); settings: at 1 µM
[18] = target: Serine/threonine-protein kinase Nek7 (Homo sapiens) (UniProt Q8TDX7); settings: at 0.1 µM
[19] = target: Serine/threonine-protein kinase Nek7 (Homo sapiens) (UniProt Q8TDX7); settings: at 1 µM
[20] = target: T7, Serine/threonine-protein kinase Nek9 (Homo sapiens) (UniProt Q8TD19); settings: at 0.1 µM;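 note: reported value is the mean percent inhibition of NEK9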
T7 sequence (whole entry): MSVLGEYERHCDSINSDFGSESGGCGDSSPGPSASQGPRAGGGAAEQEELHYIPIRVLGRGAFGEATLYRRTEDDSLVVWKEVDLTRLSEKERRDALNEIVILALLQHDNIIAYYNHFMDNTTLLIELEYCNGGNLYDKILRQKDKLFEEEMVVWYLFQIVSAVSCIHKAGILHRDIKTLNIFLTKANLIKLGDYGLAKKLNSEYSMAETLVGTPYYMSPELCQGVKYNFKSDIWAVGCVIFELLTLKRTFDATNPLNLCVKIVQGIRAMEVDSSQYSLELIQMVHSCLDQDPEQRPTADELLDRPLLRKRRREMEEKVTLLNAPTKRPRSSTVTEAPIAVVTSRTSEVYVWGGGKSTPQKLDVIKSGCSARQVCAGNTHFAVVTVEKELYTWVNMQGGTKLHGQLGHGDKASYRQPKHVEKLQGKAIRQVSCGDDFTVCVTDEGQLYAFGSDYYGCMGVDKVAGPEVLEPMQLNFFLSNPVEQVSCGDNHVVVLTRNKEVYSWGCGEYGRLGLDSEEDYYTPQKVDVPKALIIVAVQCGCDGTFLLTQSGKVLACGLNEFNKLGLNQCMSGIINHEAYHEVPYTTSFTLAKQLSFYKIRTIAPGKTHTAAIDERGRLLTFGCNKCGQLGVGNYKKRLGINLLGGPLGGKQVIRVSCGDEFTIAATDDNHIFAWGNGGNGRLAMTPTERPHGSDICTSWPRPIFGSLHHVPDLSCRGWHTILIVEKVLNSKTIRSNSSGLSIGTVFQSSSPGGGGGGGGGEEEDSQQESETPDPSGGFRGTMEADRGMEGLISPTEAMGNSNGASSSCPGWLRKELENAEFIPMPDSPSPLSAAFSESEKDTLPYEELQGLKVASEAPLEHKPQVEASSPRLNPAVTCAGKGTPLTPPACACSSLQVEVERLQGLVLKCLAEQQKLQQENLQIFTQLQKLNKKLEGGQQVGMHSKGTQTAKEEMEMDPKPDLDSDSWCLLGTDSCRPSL

Chain of Serine/threonine-protein kinase Nek7 (Homo sapiens) (Q8TDX7 whole entry, looked up): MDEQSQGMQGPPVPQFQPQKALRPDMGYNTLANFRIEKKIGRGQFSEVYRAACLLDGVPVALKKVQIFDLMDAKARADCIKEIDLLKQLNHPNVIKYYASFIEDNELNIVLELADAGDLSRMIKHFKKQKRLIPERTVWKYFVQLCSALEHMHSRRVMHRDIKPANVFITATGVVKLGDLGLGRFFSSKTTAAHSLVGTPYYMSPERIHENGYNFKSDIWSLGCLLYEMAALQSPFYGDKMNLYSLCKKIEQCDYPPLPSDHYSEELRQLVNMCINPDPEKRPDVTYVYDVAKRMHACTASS
Chain of Casein kinase II subunit alpha (Homo sapiens) (P68400 whole entry, looked up): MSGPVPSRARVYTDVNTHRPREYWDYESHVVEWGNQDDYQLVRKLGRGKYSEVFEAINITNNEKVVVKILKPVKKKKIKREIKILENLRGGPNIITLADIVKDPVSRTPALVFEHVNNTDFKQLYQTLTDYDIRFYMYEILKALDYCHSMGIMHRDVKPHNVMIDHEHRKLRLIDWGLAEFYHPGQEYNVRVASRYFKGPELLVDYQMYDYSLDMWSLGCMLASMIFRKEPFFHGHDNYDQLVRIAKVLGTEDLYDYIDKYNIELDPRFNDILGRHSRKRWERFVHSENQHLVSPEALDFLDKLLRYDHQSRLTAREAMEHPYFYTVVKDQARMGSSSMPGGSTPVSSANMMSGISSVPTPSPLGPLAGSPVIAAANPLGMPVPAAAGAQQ
Chain of Serine/threonine-protein kinase Nek6 (Homo sapiens) (Q9HC98 whole entry): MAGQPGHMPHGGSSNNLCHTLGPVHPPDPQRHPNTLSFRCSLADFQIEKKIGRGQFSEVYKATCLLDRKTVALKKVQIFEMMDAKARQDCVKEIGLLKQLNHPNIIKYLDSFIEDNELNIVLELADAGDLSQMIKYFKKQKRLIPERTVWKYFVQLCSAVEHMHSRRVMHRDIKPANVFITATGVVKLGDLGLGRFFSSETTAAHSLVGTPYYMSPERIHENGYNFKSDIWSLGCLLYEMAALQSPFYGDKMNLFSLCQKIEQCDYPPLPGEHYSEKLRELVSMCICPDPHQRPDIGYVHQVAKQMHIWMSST
Chain of Sphingosine kinase 1 (Homo sapiens) (Q9NYA1 whole entry): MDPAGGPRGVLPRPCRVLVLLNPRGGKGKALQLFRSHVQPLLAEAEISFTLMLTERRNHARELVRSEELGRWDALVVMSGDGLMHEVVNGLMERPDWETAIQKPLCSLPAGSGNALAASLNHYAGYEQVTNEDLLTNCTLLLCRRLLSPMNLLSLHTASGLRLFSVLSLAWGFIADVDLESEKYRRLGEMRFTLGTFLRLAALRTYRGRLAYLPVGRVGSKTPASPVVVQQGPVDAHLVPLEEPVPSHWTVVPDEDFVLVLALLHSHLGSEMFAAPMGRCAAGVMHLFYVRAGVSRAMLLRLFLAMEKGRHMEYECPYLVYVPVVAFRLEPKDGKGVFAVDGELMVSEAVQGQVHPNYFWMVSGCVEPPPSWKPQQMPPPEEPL

SMILES: COc1ccc2ncn(-c3cc(O[C@H](C)c4ccccc4Cl)c(C(N)=O)s3)c2c1
- inhibition [1]: -2.39%
- inhibition [2]: -0.22%
- inhibition [3]: 0.79%
- inhibition [4]: 5.1%
- inhibition [5]: 3.41%
- inhibition [6]: 7.01%
- inhibition [7]: 6.42%
- inhibition [8]: 6.12%
- inhibition [9]: 4.8%
- inhibition [10]: 5.23%
- inhibition [11]: 4.23%
- inhibition [12]: 4.81%
- inhibition [13]: 24.8%
- inhibition [14]: 5.9%
- inhibition [15]: 10.3%
- inhibition [16]: 0.15%
- inhibition [17]: 0.34%
- inhibition [18]: 3.12%
- inhibition [19]: 6.32%
- inhibition [20]: 31.8%
